What was measured:
Assay in all cases: PBM binding z-score (relative to random genomic background probes); higher = stronger binding; sequences stand for … in GC…GCGATTGACAGCGTAGAATGAAGG
[1] = tested on: FXR:RXRa (NR concentration 270 nM, RXRa partner concentration 90 nM)
Summary of the method: (§1)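 Probes were double-stranded and carried 34-nt variable regions with direct-repeat seeds, single-nucleotide variants, half-site ablations and random human genomic background sequences, printed on custom Agilent 4×180K protein-binding microarrays. Arrays were incubated 1 h with ligand-free nuclear receptor dimers in PBS pH 7.4, 2% milk, 0.02% Triton X-100, 1 mM DTT, 0.2 mg/mL BSA and 0.4 mg/ml salmon testes DNA. Antibodies against each partner (one per run) detected binding, and scanned fluorescence was regression-normalized. Binding z-scores use the random background probes as reference.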

[2] = tested on: LXRa:RXRa (NR concentration 270 nM, RXRa partner concentration 90 nM)
Summary of the method: as §1

[3] = tested on: LXRa homodimer (NR concentration 270 nM)
Summary of the method: as §1

[4] = tested on: LXRb:RXRa (NR concentration 270 nM, RXRa partner concentration 90 nM)
Summary of the method: as §1

[5] = tested on: LXRb homodimer (NR concentration 270 nM)
Summary of the method: as §1

[6] = tested on: PPARa:RXRa (NR concentration 270 nM, RXRa partner concentration 90 nM)
Summary of the method: as §1

[7] = tested on: PPARg:RXRa (NR concentration 180 nM, RXRa partner concentration 90 nM)
Summary of the method: as §1

[8] = tested on: PPARg:RXRa 270nM:90nM, anti-RXR (NR concentration 270 nM, RXRa partner concentration 90 nM)
Summary of the method: as §1

[9] = tested on: PPARg:RXRa 30nM:10nM, anti-RXR (NR concentration 30 nM, RXRa partner concentration 10 nM)
Summary of the method: as §1

[10] = tested on: PPARg:RXRa 90nM:30nM, anti-RXR (NR concentration 90 nM, RXRa partner concentration 30 nM)
Summary of the method: as §1

[11] = tested on: PPARg:RXRa DBDmut IVT, anti-RXR (DBD mutation: RXRa K156A/R161A, NR concentration 270 nM, RXRa partner concentration 90 nM)
Summary of the method: as §1

[12] = tested on: PPARg:RXRa IVT, anti-PPARg (NR concentration 270 nM, RXRa partner concentration 90 nM)
Summary of the method: as §1

[13] = tested on: PPARg DBDmut:RXRa IVT, anti-PPARg (DBD mutation: PPARg1 K132A/R137A, NR concentration 270 nM, RXRa partner concentration 90 nM)
Summary of the method: as §1

[14] = tested on: PPARg DBDmut IVT, anti-PPARg (DBD mutation: PPARg1 K132A/R137A, NR concentration 270 nM)
Summary of the method: as §1

[15] = tested on: PPARg homodimer (NR concentration 180 nM)
Summary of the method: as §1

[16] = tested on: PXR:RXRa (NR concentration 270 nM, RXRa partner concentration 90 nM)
Summary of the method: as §1

[17] = tested on: PXR homodimer (NR concentration 270 nM)
Summary of the method: as §1

[18] = tested on: RARa:RXR (NR concentration 270 nM, RXRa partner concentration 90 nM)
Summary of the method: as §1

[19] = tested on: RARa homodimer (NR concentration 270 nM)
Summary of the method: as §1

[20] = tested on: RARb:RXRa (NR concentration 270 nM, RXRa partner concentration 90 nM)
Summary of the method: as §1

Row | Sequence | PBM binding z-score [1] | PBM binding z-score [2] | PBM binding z-score [3] | PBM binding z-score [4] | PBM binding z-score [5] | PBM binding z-score [6] | PBM binding z-score [7] | PBM binding z-score [8] | PBM binding z-score [9] | PBM binding z-score [10] | PBM binding z-score [11] | PBM binding z-score [12] | PBM binding z-score [13] | PBM binding z-score [14] | PBM binding z-score [15] | PBM binding z-score [16] | PBM binding z-score [17] | PBM binding z-score [18] | PBM binding z-score [19] | PBM binding z-score [20]
1 | AGATGTAGGTTAGCTGGGGTCATTCAGACTAGGC | 4.46 | 5.57 | 2.58 | 4.53 | 1.17 | 4.85 | 5.03 | 4.61 | 2.17 | 3.72 | 5.87 | 5.76 | 1.86 | 0.481 | 2.31 | 6.19 | 3.97 | 5.41 | 0.958 | 3
2 | CGAACTAGGTCACCGGAAGGTCAAAGTCCGCATG | 6.15 | 5.95 | 4.65 | 5.17 | 0.515 | 6.04 | 9.75 | 7.7 | 5.33 | 7.57 | 7.98 | 8.54 | 0.875 | 0.855 | 8.74 | 5.95 | 2.08 | 7.52 | 2.97 | 5.2
3 | ATCACTAGGTAAAGATAGTTCAGTGAATGCAAAT | 0.213 | 3.82 | 0.581 | 0.654 | 0.171 | 0.991 | 1.13 | 0.685 | 0.585 | 0.404 | 3.21 | 2.54 | 1.22 | 1.14 | 0.795 | 1.02 | 0.598 | 0.654 | 1.19 | 0.635
4 | ATATGTAGGTTAAGAGTCATTCAGGTTGGTTCGC | 0.855 | 1.47 | 0.703 | 1.18 | 0.774 | 4.58 | 8.36 | 7.68 | 6.62 | 8.28 | 7.43 | 7.13 | 1.39 | 1.44 | 2 | 1.5 | 0.614 | 1.5 | 1.72 | 1.42
5 | TCGAGTATGTTACCAATGGGGCATTCAGCTTTCT | -0.179 | -0.268 | -0.402 | 0.416 | -0.279 | 0.256 | -0.157 | 0.416 | 1.14 | 0.894 | 1.25 | 0.121 | -0.168 | -0.0708 | -0.422 | 0.0821 | -0.273 | 0.0781 | -0.543 | -0.0471
6 | ACTCGGAGGACAAAGCTCAGAGCTACGCCAGTGA | -0.419 | -0.663 | -0.768 | -1.06 | -0.958 | -0.608 | 0.401 | -0.00696 | -0.67 | -0.314 | -0.219 | -0.357 | -0.787 | -1.32 | -1.15 | -0.902 | -0.759 | -1.14 | -0.639 | 0.77
7 | GCGACTGGGGCATCAGCTGGTTACCATAACTTAA | -0.422 | -0.589 | -0.452 | 0.296 | -0.935 | 0.397 | 0.563 | 0.562 | -0.565 | 0.127 | 3.64 | 3.01 | -1.02 | -0.691 | -0.402 | -0.444 | -1.17 | -0.536 | -1.25 | 0.475
8 | ATCTCTAGGTAAAGTGCAGTGAAAGATCGATAGA | 0.236 | 0.336 | -0.00202 | -0.0786 | 0.221 | 0.525 | 0.843 | 2.05 | 0.6 | 1.67 | 2.44 | 1.95 | 0.431 | 0.336 | 0.363 | -0.0343 | 0.194 | 0.372 | 0.333 | 0.504
9 | ACAGACAGGTGAGTGAAGGTACCTCAGCTGGACG | -0.587 | -0.527 | -0.687 | -0.78 | -0.777 | -0.49 | 0.476 | -0.227 | -0.761 | -0.682 | 0.368 | 0.143 | -0.279 | -0.459 | -0.919 | -0.854 | -0.592 | -0.657 | -1.02 | 0.213
10 | TCTGCTAGGTCAGTTGGTCAGCAAACGAGCTGCC | 0.988 | 0.432 | -0.424 | 0.394 | 0.405 | 1.36 | 0.418 | 1.65 | 1.19 | 1.41 | 2.75 | 2.88 | 0.288 | 0.656 | 0.233 | 0.285 | -0.998 | 0.565 | -1.22 | 3.25
11 | CCTGCTAGGTCAATGGTCAGCTAGAGCAGCTCGC | 2.73 | 1.95 | -0.206 | 1.03 | -0.0711 | 3.04 | 4.26 | 5.05 | 2.14 | 4.51 | 4.03 | 3.86 | -0.82 | -0.691 | 1.03 | 0.552 | -0.638 | 1.5 | -0.363 | 3.71
12 | CGAACTAGGTCAAGGAGAGTGAATCTCCGCACGC | 2.98 | 1.99 | -0.412 | 1.17 | -0.521 | 4.25 | 7.01 | 6.29 | 3.34 | 5.99 | 8.29 | 7.9 | 1.48 | 0.243 | 0.896 | 0.744 | -0.41 | 1.44 | -0.0147 | 3.74
13 | GATACAGGGTCCAGGCCAGAGTACGCGTATTGAT | -0.251 | -0.534 | -0.485 | -0.738 | -0.692 | -0.292 | 0.664 | -0.347 | -0.488 | -0.478 | -0.66 | -0.0913 | -0.12 | -0.0353 | 0.34 | -0.441 | -0.03 | -0.412 | -0.345 | 0.355
14 | ACTATTAGTTGACTTAGAGCAACCGATACGACGC | -0.404 | 0.0474 | -0.0686 | 0.0226 | 0.635 | -0.306 | 0.964 | -0.296 | 0.379 | 0.173 | -0.101 | 0.383 | 1.2 | 1.1 | 0.577 | -0.152 | 0.119 | -0.00338 | 1.16 | 0.073
